Test [1] can be described thus: StAR promoter reporter inhibitors, counter-screen for LRH-1 inverse agonist project, cell-based, luminescence, high throughput (AID 651611; in the data active = inhibition above about 28%). The settings on record: StAR promoter luciferase reporter counterscreen, at 3.6 µM, stronger effect = higher value. (The purpose of a counterscreen is to sort out artefacts and off-target activity.)
In test [2] the target is Nuclear receptor subfamily 5 group A member 2 (Homo sapiens) (UniProt O00482). As to the kind of experiment: LRH-1 (NR5A2) inverse agonists, retest, confirmation, cell-based, luminescence (AID 651613).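 Note: HEK293T cells co-transfected with LRH-1 and StAR promoter luciferase reporter; 0% = vehicle wells and 100% = parental cells lacking receptor.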 To be noted: cell-based LRH-1 luciferase reporter, inverse agonism; at 3.6 µM; stronger effect = higher value.
The target in test [3] is Steroidogenic factor 1 (Homo sapiens) (UniProt Q13285). As to the kind of experiment: SF1 (NR5A1) inverse agonists, counter-screen for LRH-1 inverse agonist project, cell-based, luminescence, high throughput (AID 651614; in the data active = inhibition above about 44%;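 note: cells cotransfected with StAR promoter reporter and SF1 expression vector; 0% = vehicle on cells with receptor and 100% = vehicle on cells lacking receptor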). The settings on record: cell-based SF1 luciferase reporter, at 3.6 µM, stronger effect = higher value.
Test [4] can be described thus: VP16 transactivation reporter inhibitors, counter-screen for LRH-1 inverse agonist project, cell-based, luminescence, high throughput (AID 651615; in the data active = inhibition above about 33%). To be noted: Gal4-VP16 luciferase reporter cells, at 3.6 µM, stronger effect = higher value.

A number with no mark means an inactive call. Active and inactive are the calls of the source. Cut-off read from the data, not from the text of the source, unless noted: active = inhibition above about 42%; inactive = the rest.

Chain of Steroidogenic factor 1 (Homo sapiens) (Q13285 whole entry, looked up, the tested form may be a part): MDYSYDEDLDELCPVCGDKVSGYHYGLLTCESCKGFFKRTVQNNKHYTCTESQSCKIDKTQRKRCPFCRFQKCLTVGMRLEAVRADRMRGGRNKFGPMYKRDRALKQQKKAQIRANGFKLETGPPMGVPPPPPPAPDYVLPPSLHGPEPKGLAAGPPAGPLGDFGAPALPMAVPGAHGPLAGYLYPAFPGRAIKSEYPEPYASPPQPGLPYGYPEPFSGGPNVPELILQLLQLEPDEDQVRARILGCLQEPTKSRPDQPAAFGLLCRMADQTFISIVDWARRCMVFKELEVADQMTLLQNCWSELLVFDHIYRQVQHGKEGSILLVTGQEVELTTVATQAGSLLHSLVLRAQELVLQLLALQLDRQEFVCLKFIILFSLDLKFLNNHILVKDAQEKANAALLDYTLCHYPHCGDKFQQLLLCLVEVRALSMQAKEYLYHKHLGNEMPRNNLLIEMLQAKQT
Chain of Nuclear receptor subfamily 5 group A member 2 (Homo sapiens) (O00482 whole entry, looked up): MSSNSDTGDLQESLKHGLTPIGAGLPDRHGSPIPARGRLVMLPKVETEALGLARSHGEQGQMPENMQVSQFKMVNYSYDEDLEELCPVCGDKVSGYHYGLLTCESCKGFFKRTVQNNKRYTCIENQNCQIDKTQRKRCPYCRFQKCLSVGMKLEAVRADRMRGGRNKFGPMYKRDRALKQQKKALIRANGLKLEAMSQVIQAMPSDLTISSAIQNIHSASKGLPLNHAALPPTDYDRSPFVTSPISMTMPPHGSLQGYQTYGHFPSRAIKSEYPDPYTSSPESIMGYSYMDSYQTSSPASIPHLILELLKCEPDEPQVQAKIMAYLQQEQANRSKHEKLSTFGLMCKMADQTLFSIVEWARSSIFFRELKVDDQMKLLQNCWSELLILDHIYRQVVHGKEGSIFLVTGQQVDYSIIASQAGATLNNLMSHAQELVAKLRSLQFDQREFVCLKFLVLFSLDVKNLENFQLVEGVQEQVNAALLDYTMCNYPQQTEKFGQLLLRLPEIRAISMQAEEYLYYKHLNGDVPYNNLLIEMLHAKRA

`CCOc1ccc(S(=O)(=O)Nc2nc3ccccc3nc2N2CCN(C)CC2)cc1`: the inhibition is -10.8% in test [1], 27.2% in test [2], 24.1% in test [3] and -4.2% in test [4].
On to `Cc1ccc(C(=O)Nc2sc3c(c2C(=O)O)CCCCC3)o1`, for which the inhibition in test [1] is 12.2%; in test [2], 34.3%; in test [3], 69.9% (active); in test [4], 45.4% (active).
`O=[N+]([O-])c1ccc(N2CCCCC2)nc1N1CCCCC1`: the inhibition was -13.2% in test [1], 54.5% (active) in test [2], 51.2% (active) in test [3] and 13.4% in test [4].
Take `COCCNc1ccc([N+](=O)[O-])cc1C(=O)NC1CCCc2ccccc21` (stereo unspecified): the inhibition in test [1] is 4.6%; in test [2], 54.7% (active); in test [3], 53.5% (active); in test [4] it was 12.8%.
With `COc1cc([N+](=O)[O-])ccc1NC(=O)Cn1ccsc1=N`, the inhibition in test [1] is 4.07%; in test [2], 59.9% (active); in test [3], 57.6% (active); in test [4] it was -3.33%.
For `O=C(COc1ccc2ccc(=O)oc2c1)Nc1ccc(N2CCOCC2)cc1`, the inhibition in test [1] was 13.3%; in test [2], 57.3% (active); in test [3], 45.5% (active); in test [4] it was -5.4%.
`NC(=S)N/N=C/c1ccc(-c2ccc([N+](=O)[O-])cc2)o1`: the inhibition in test [1] was -7.04%; in test [2], 52.5% (active); in test [3], 44.5% (active); in test [4] it was 13.5%.
As for `COc1ccc(-c2cc3nc(-c4ccccc4)cc(N4CCN(C(C)=O)CC4)n3n2)cc1`, the inhibition in test [1] was 32.4% (active); in test [2] it was 31.1%; in test [3] it was 39.3%; in test [4] it was -11.9%.
`CCCCCOc1ccc(Br)cc1CSC(=N)N`: the inhibition in test [1] is 41.5% (active); in test [2], 99.7% (active); in test [3], 66.2% (active); in test [4] it was 84% (active).
`O=C(NCc1ccc2c(c1)OCO2)c1cc([N+](=O)[O-])ccc1N1CCCCC1`: the inhibition was 44.1% (active) in test [1], 36.2% in test [2], 47.6% (active) in test [3] and 30.3% in test [4].
For `CC1CCC2(CC1)NC(=O)N(CC(=O)Nc1ccc(N3CCOCC3)cc1)C2=O` (stereo unspecified), the inhibition in test [1] was 11.8%; in test [2], 45.8% (active); in test [3], 37.4%; in test [4], -8.77%.
Taken in the same sequence, the figures for `O=C(N/N=C/c1ccc(Sc2ccccn2)o1)c1cccc([N+](=O)[O-])c1` were -2.81%, 44.3% (active), 40% and 10.4%.
On the same counts, the results for `Cc1ccc(-c2csc(NC(=O)C3CCN(S(=O)(=O)c4cccs4)CC3)n2)cc1` are 15.3%, 58.5% (active), 55.4% (active) and 47.9% (active).
On to `Cc1sc2ncnc(NCC(O)c3ccc([N+](=O)[O-])cc3)c2c1C` (stereo unspecified), for which the inhibition in test [1] is 15.4%; in test [2], 51.7% (active); in test [3], 53.5% (active); in test [4] it was 42.1% (active).
Taken in the same sequence, the figures for `COc1ccc(NC(=O)CSc2nc3nc(C)cc(C)c3c(=O)[nH]2)cc1` were 3.79%, 43.6% (active), 48.5% (active) and -2.26%.
Taken in the same sequence, the figures for `O=C(C[C@H]1CC[C@@H]2[C@H](COC[C@H](O)CN2Cc2cccc(C(F)(F)F)c2)O1)NCCc1ccccc1` were 2.1%, 8.97%, 15.7% and 1.55%.
As for `Cc1csc(NC(=O)CSc2nc3[nH]c(=O)cc(O)c3s2)n1`, the inhibition in test [1] was 15.2%; in test [2] it was 60.5% (active); in test [3], 68.1% (active); in test [4], -21.4%.
Consider `COc1ccccc1NC(=O)CN1CCN(CC(=O)Nc2ccc3c(c2)OCCO3)CC1`, for which the inhibition is 6.64% in test [1], 56.8% (active) in test [2], 49.5% (active) in test [3] and -7.19% in test [4].
On to `COc1cc(C(=O)Nc2sc3c(c2C#N)CCN(C(C)=O)C3)cc(OC)c1OC`, for which the inhibition in test [1] was 23.3%; in test [2], 66.3% (active); in test [3], 62.2% (active); in test [4], -16.2%.
Regarding `O=[N+]([O-])c1cccc(-c2ccc(/C=N/NC(=S)NCc3ccco3)o2)c1`, the inhibition in test [1] is 10.6%; in test [2] it was 48.5% (active); in test [3], 51.2% (active); in test [4], -3.67%.
As to `O=[N+]([O-])c1cnccc1Nc1ccc(Cl)cc1`, the inhibition in test [1] was 15.6%; in test [2], 64.1% (active); in test [3] it was 60.5% (active); in test [4], 18.9%.
With `O=C(CCl)NCCN1C(=O)S/C(=C\c2cccnc2)C1=O`, the inhibition is 10.2% in test [1], 55.9% (active) in test [2], 57.4% (active) in test [3] and -3.37% in test [4].
Regarding `O=C(CCl)Nc1ccccc1C(=O)c1ccccc1`, the inhibition is 1.14% in test [1], 48.4% (active) in test [2], 50% (active) in test [3] and -2.6% in test [4].
Consider `Cc1ccc(NC(=O)CSc2nsc(SCC(=O)Nc3ccc(C)cc3C)c2C#N)c(C)c1`, for which the inhibition in test [1] was 13.3%; in test [2] it was 46.1% (active); in test [3] it was 34.5%; in test [4], -0.96%.
Taken in the same sequence, the figures for `O=C(CCl)Nc1cccc(Oc2cnccn2)c1` were 37.1% (active), 69% (active), 64.9% (active) and -26.5%.
On the same counts, the results for `CCCN(CC(=O)Nc1ccc(C(C)=O)cc1)CC(=O)Nc1ccccc1C` are 1.27%, 62.4% (active), 56% (active) and 9.79%.
For `Cc1c(Cl)cccc1NC(=O)CSc1sc2c(O)cc(=O)[nH]c2c1C#N`, the inhibition is -3.35% in test [1], 25.5% in test [2], 29.2% in test [3] and 6.14% in test [4].
On to `COc1ccc(-c2cc(C(F)F)n3ncc(C(=O)N4CCc5ccccc5C4)c3n2)cc1`, for which the inhibition in test [1] was 17.2%; in test [2] it was 58.3% (active); in test [3] it was 56.7% (active); in test [4], -2.06%.
Taken in the same sequence, the figures for `COc1ccc(S(=O)(=O)Nc2cc3c4c(oc3c3ccccc23)CCCC4=O)cc1` were 24.3%, 69.6% (active), 65.9% (active) and -1.29%.
For `C/C(=N\N=C(N)N)c1cc(Cl)ccc1Cl`, the inhibition in test [1] is 26.9%; in test [2], 102% (active); in test [3] it was 30.1%; in test [4] it was 75.8% (active).
`O=C(Nc1cccc2ncccc12)c1ccc([N+](=O)[O-])o1`: the inhibition in test [1] was 16.2%; in test [2], 69.9% (active); in test [3], 64.4% (active); in test [4], -17.5%.
Take `CCOC(=O)C1CCN(Cc2cc(Cl)c3ccccc3c2O)CC1`: the inhibition in test [1] was 1.44%; in test [2], 10.1%; in test [3], 32.9%; in test [4] it was 2.83%.
Turning to `Cc1ccc(NC(=O)CSc2sc3c(O)cc(=O)[nH]c3c2C#N)c(F)c1`, the inhibition in test [1] is 7.65%; in test [2], 57.1% (active); in test [3], 41.9%; in test [4] it was -9.48%.
Turning to `COc1cccc(C(C)(O)c2nc(-c3ccc(S(C)(=O)=O)cc3)cs2)c1` (stereo unspecified), the inhibition was 7.7% in test [1], 58.2% (active) in test [2], 62.1% (active) in test [3] and 24% in test [4].
In the case of `CCOc1ccc(NC(=O)COC(=O)c2ccc3c(c2)OCCO3)cc1`, the inhibition in test [1] is 14%; in test [2], 57.6% (active); in test [3] it was 51.9% (active); in test [4], -12.9%.
Taken in the same sequence, the figures for `CC(C)NC(=O)CN1CCN(C(=O)CCl)CC1` were 1.19%, 52.8% (active), 27.2% and 7.31%.
Take `COc1ccc(CN(C)C(=O)CCl)cc1`: the inhibition in test [1] is 14.9%; in test [2] it was 53.5% (active); in test [3], 52.9% (active); in test [4], -5.19%.
With `Fc1ccc(Br)cc1SCCc1ccncc1`, the inhibition was 1.89% in test [1], 45.7% (active) in test [2], 34.9% in test [3] and -2.36% in test [4].
Taken in the same sequence, the figures for `C/C=C/c1ccc(OCCOc2ccc(C=O)cc2OC)c(OC)c1` were 11.4%, 44.7% (active), 35.4% and 2.21%.
As for `S=C(NCc1ccc(Cl)cc1)Nc1ccncc1`, the inhibition in test [1] is 24.2%; in test [2], 80.9% (active); in test [3], 72.8% (active); in test [4] it was 35.1% (active).
With `N#Cc1cc(Br)ccc1N=C1CCCN1c1ccccc1`, the inhibition in test [1] is 2.82%; in test [2], 44.5% (active); in test [3] it was 42.6%; in test [4], 0.34%.
Consider `Cc1c(F)cccc1NS(=O)(=O)c1ccc(N2CCCC2=O)cc1`, for which the inhibition was -2.14% in test [1], 56% (active) in test [2], 47.1% (active) in test [3] and 3.58% in test [4].
In the case of `CC(=O)c1ccc(NC(=O)C(C)O/N=C(\N)c2ccccc2)cc1` (stereo unspecified), the inhibition in test [1] is 10.5%; in test [2] it was 51.7% (active); in test [3], 41.8%; in test [4], -7.19%.
With `O=[N+]([O-])c1cnccc1Nc1ccc(F)cc1`, the inhibition is 13.2% in test [1], 66.8% (active) in test [2], 55.2% (active) in test [3] and 9.14% in test [4].
Taken in the same sequence, the figures for `O=C(COC(=O)c1ccc(=O)n(Cc2ccccc2)n1)Nc1ccc2c(c1)OCCO2` were 11.8%, 51.1% (active), 43.7% (active) and -13.9%.
On to `Cc1ccc2nc(-c3ccc(NS(C)(=O)=O)cc3)cc(-c3ccccc3)c2c1`, for which the inhibition in test [1] was 8.04%; in test [2], 51.1% (active); in test [3], 51.8% (active); in test [4] it was -2.14%.
Regarding `Cc1ccc2[nH]c(C)c(/C=C/c3cc[n+](C)cc3)c2c1`, the inhibition in test [1] is 39.2% (active); in test [2], 77.4% (active); in test [3], 67.3% (active); in test [4], 67.8% (active).
Taken in the same sequence, the figures for `C=CCNc1nc2c(c(=O)n(C)c(=O)n2C)n1CCCCCC` were 28.9% (active), 73% (active), 54.9% (active) and 47.2% (active).
On to `Cc1cc(NC(=O)CSc2nc3c(sc4ccccc43)c(=O)n2CCCN2CCOCC2)n[nH]1`, for which the inhibition in test [1] is 48% (active); in test [2] it was 70.3% (active); in test [3] it was 44.2% (active); in test [4], -8.59%.
On the same counts, the results for `CCCOc1ccc(Cn2cnc3ccccc32)cc1` are 5.08%, 54.6% (active), 52.4% (active) and 27.3%.
Consider `Cc1cc(C)c(C(N)=O)c(Nc2cccc3ccccc23)n1`, for which the inhibition in test [1] was 1.09%; in test [2] it was 2%; in test [3], 22.7%; in test [4], -17.9%.
On the same counts, the results for `N#Cc1c2c(c(NCCOCCO)n3c1nc1ccccc13)CCCC2` are 4.14%, 40.5%, 31.7% and -0.15%.
Regarding `CCN(CC)CC(=O)Nc1ccc(-c2nc3cc(NC(=O)CN(CC)CC)ccc3o2)cc1`, the inhibition in test [1] is -9.81%; in test [2], 42.5% (active); in test [3] it was 39.6%; in test [4], -0.95%.
On the same counts, the results for `NC(=O)CC[C@H](NC(=O)c1ccc(F)cc1)C(=O)OCC(=O)Nc1ccc(N2CCOCC2)cc1` are 0.81%, 57.5% (active), 47.9% (active) and -8.19%.

What is called inhibition is the drop in the measured response relative to a control, in per cent.

Source of the values: PubChem BioAssay.
